Laboratory results: PubChem BioAssay (NCI)
About 83,000 compounds went through this panel and 20% of them were active in at least one assay; those are over-represented in the sample as a whole.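 Percent growth is the endpoint: 0 to 100 indicates growth inhibition (40 means 60% inhibition), 0 means no net growth, and negative values indicate cell death.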 Activity calls are given as the source filed them. How the source made its calls: active means growth percent below 10; inactive means the rest.

Tests used:
Test in all cases: NCI-60 one-dose screen, 48 h (100 = growth as untreated, 0 = no growth, -100 = all killed)
Settings in all cases: 10 µM unless noted
SR leukemia = tested on: SR leukemia
RPMI-8226 leukemia = tested on: RPMI-8226 leukemia
OVCAR-8 ovarian = tested on: OVCAR-8 ovarian
OVCAR-5 ovarian = tested on: OVCAR-5 ovarian
OVCAR-4 ovarian = tested on: OVCAR-4 ovarian
SK-OV-3 ovarian = tested on: SK-OV-3 ovarian
IGROV1 ovarian = tested on: IGROV1 ovarian
OVCAR-3 ovarian = tested on: OVCAR-3 ovarian
HS 578T breast = tested on: HS 578T breast
NCI/ADR-RES ovarian = tested on: NCI/ADR-RES ovarian
T-47D breast = tested on: T-47D breast
BT-549 breast = tested on: BT-549 breast
MDA-MB-435 melanoma = tested on: MDA-MB-435 melanoma
SW-620 colon = tested on: SW-620 colon
MCF7 breast = tested on: MCF7 breast
HCT-116 colon = tested on: HCT-116 colon
HCC-2998 colon = tested on: HCC-2998 colon
KM12 colon = tested on: KM12 colon

Measured: growth

O=C1c2ccccc2C(=O)c2cc(Cn3c[n+](Cc4ccc5ccccc5c4)c4ccccc43)ccc21
inactive: SR leukemia 38.1% | OVCAR-8 ovarian 41.4% | OVCAR-5 ovarian 59.3% | OVCAR-4 ovarian 47.2% | SK-OV-3 ovarian 83.2% | OVCAR-3 ovarian 34.9% | HS 578T breast 62.2% | NCI/ADR-RES ovarian 91.1% | T-47D breast 41.2% | BT-549 breast 47% | MDA-MB-435 melanoma 38.4% | SW-620 colon 64.4% | MCF7 breast 39.9% | HCT-116 colon 41.2% | HCC-2998 colon 46.2% | KM12 colon 25.5%
active: RPMI-8226 leukemia 2.45% | IGROV1 ovarian 3.66%

Cc1cc(C(=O)Nc2cc(Nc3ncccc3-c3ncnc4nc[nH]c34)ccc2F)cc(C(C)(C)C#N)c1
active: IGROV1 ovarian 3.72%
inactive: SR leukemia 32.1% | RPMI-8226 leukemia 24% | OVCAR-8 ovarian 39.9% | OVCAR-5 ovarian 30.3% | OVCAR-4 ovarian 53.2% | SK-OV-3 ovarian 87% | OVCAR-3 ovarian 52.1% | HS 578T breast 44.6% | NCI/ADR-RES ovarian 49.9% | T-47D breast 47% | BT-549 breast 54.5% | MDA-MB-435 melanoma 33.2% | SW-620 colon 34.3% | MCF7 breast 62.4% | HCT-116 colon 14.1% | HCC-2998 colon 35.3% | KM12 colon 35.9%

O=C1CCc2c(sc3[nH]c(=S)n(-c4cc(C(F)(F)F)cc(C(F)(F)F)c4)c(=O)c23)C1
inactive: SR leukemia 13.4% | SW-620 colon 18.5%
active: RPMI-8226 leukemia -23.7% | OVCAR-8 ovarian 1.35% | OVCAR-5 ovarian -24.4% | OVCAR-4 ovarian 4.84% | SK-OV-3 ovarian -18.7% | IGROV1 ovarian -10.5% | OVCAR-3 ovarian -13.3% | HS 578T breast -6.29% | NCI/ADR-RES ovarian -13.4% | T-47D breast -34.6% | BT-549 breast 3.75% | MDA-MB-435 melanoma 7.15% | MCF7 breast 0.882% | HCT-116 colon 3.29% | HCC-2998 colon -49.1% | KM12 colon -70.2%

CCOc1cc(\C=N/N=C(N)/C(N)=N\N=C/c2ccc(O)c(OCC)c2)ccc1O
inactive: SR leukemia 88.8% | RPMI-8226 leukemia 94.8% | OVCAR-8 ovarian 67.9% | OVCAR-5 ovarian 115% | OVCAR-4 ovarian 105% | SK-OV-3 ovarian 113% | IGROV1 ovarian 129% | OVCAR-3 ovarian 113% | HS 578T breast 113% | NCI/ADR-RES ovarian 98.7% | T-47D breast 47.4% | BT-549 breast 93.1% | MDA-MB-435 melanoma 98.7% | SW-620 colon 108% | MCF7 breast 91.5% | HCT-116 colon 99.6% | HCC-2998 colon 98.6% | KM12 colon 101%

COC(=O)c1sc(-c2ccc(C)cc2)cc1O
inactive: SR leukemia 81.9% | RPMI-8226 leukemia 103% | OVCAR-8 ovarian 117% | OVCAR-5 ovarian 112% | OVCAR-4 ovarian 91.5% | SK-OV-3 ovarian 114% | IGROV1 ovarian 100% | OVCAR-3 ovarian 99.6% | HS 578T breast 101% | NCI/ADR-RES ovarian 99.8% | T-47D breast 102% | BT-549 breast 107% | MDA-MB-435 melanoma 91.9% | SW-620 colon 103% | MCF7 breast 96.4% | HCT-116 colon 96.6% | HCC-2998 colon 94.7% | KM12 colon 95.8%

CN(C)C(=O)OCc1ccc2c(Cl)cc(Cl)c(O)c2n1
inactive: SR leukemia 34.3% | RPMI-8226 leukemia 34.7% | OVCAR-8 ovarian 22.6% | OVCAR-5 ovarian 77.4% | OVCAR-4 ovarian 20.8% | SK-OV-3 ovarian 50.1% | IGROV1 ovarian 40.9% | OVCAR-3 ovarian 30.6% | HS 578T breast 71.8% | NCI/ADR-RES ovarian 14.8% | T-47D breast 37.8% | BT-549 breast 60.3% | MDA-MB-435 melanoma 31.2% | SW-620 colon 25.7% | MCF7 breast 32.4% | HCT-116 colon 31.6% | HCC-2998 colon 61.8% | KM12 colon 35.4%

COc1ccccc1NC(=O)n1c(=O)cc(C)c2ccc(O)cc21
inactive: SR leukemia 118% | RPMI-8226 leukemia 109% | OVCAR-8 ovarian 106% | OVCAR-5 ovarian 112% | OVCAR-4 ovarian 110% | SK-OV-3 ovarian 100% | IGROV1 ovarian 113% | OVCAR-3 ovarian 113% | HS 578T breast 110% | NCI/ADR-RES ovarian 107% | T-47D breast 99.8% | BT-549 breast 107% | MDA-MB-435 melanoma 105% | SW-620 colon 109% | MCF7 breast 101% | HCT-116 colon 107% | HCC-2998 colon 95.9% | KM12 colon 101%

CC1=NN(c2cccc(Cl)c2)C(=O)/C1=C\C=C\c1ccccc1
inactive: SR leukemia 10.6% | RPMI-8226 leukemia 15.4% | OVCAR-5 ovarian 144% | SK-OV-3 ovarian 39.4% | IGROV1 ovarian 45.5% | OVCAR-3 ovarian 104% | HS 578T breast 133% | T-47D breast 36.7% | BT-549 breast 78.4% | MDA-MB-435 melanoma 13.6% | MCF7 breast 10.9% | HCC-2998 colon 30.9% | KM12 colon 16.1%
active: OVCAR-8 ovarian 0.373% | OVCAR-4 ovarian -10.4% | NCI/ADR-RES ovarian -17.5% | SW-620 colon 1.26% | HCT-116 colon -89.2%

CCCNNC(=O)c1ccc(CNC(=O)/C=C/c2ccccc2)cc1
inactive: SR leukemia 30.8% [2.5 µM] | RPMI-8226 leukemia 18.9% [2.5 µM] | OVCAR-8 ovarian 20.7% [2.5 µM] | OVCAR-5 ovarian 18.1% [2.5 µM] | OVCAR-4 ovarian 63.2% [2.5 µM] | IGROV1 ovarian 30.5% [2.5 µM] | OVCAR-3 ovarian 47.6% [2.5 µM] | HS 578T breast 47.3% [2.5 µM] | NCI/ADR-RES ovarian 21% [2.5 µM] | BT-549 breast 77.2% [2.5 µM] | MDA-MB-435 melanoma 31.8% [2.5 µM] | SW-620 colon 22.9% [2.5 µM] | MCF7 breast 30.6% [2.5 µM] | HCC-2998 colon 34.2% [2.5 µM] | KM12 colon 47.1% [2.5 µM]
active: SK-OV-3 ovarian 8.72% [2.5 µM] | T-47D breast 0.925% [2.5 µM] | HCT-116 colon 1.27% [2.5 µM]
